Source: PubChem BioAssay (NCI)
This is part of a sample that, as a whole, favours compounds with a hit. Of some 83,000 tested, about 20% had one in any assay.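 Method: cells in 96-well plates; compound added at one concentration; 48 h incubation; percent growth measured; values under 10 scored active.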 Unmarked numbers belong to inactive results. The source made the active and inactive calls.

What was measured:
Experiment in all cases: NCI-60 one-dose screen, 48 h (100 = growth as untreated, 0 = no growth, -100 = all killed)
SK-MEL-2 melanoma = conditions: 10 µM unless noted
EKVX NSCLC = conditions: 10 µM
SN12C renal = conditions: 10 µM unless noted
UO-31 renal = conditions: 10 µM unless noted
TK-10 renal = conditions: 10 µM unless noted
ACHN renal = conditions: 10 µM unless noted
A498 renal = conditions: 10 µM unless noted
CCRF-CEM leukemia = conditions: 10 µM
MOLT-4 leukemia = conditions: 10 µM unless noted
SR leukemia = conditions: 10 µM unless noted
RPMI-8226 leukemia = conditions: 10 µM unless noted
OVCAR-8 ovarian = conditions: 10 µM unless noted
OVCAR-5 ovarian = conditions: 10 µM unless noted
OVCAR-4 ovarian = conditions: 10 µM unless noted
SK-OV-3 ovarian = conditions: 10 µM unless noted
IGROV1 ovarian = conditions: 10 µM unless noted
OVCAR-3 ovarian = conditions: 10 µM unless noted
HS 578T breast = conditions: 10 µM unless noted
NCI/ADR-RES ovarian = conditions: 10 µM unless noted
CAKI-1 renal = conditions: 10 µM unless noted

Row | Structure (SMILES) | growth (SK-MEL-2 melanoma) [%] | growth (EKVX NSCLC) [%] | growth (SN12C renal) | growth (UO-31 renal) | growth (TK-10 renal) | growth (ACHN renal) | growth (A498 renal) [%] | growth (CCRF-CEM leukemia) | growth (MOLT-4 leukemia) | growth (SR leukemia) | growth (RPMI-8226 leukemia) | growth (OVCAR-8 ovarian) | growth (OVCAR-5 ovarian) [%] | growth (OVCAR-4 ovarian) | growth (SK-OV-3 ovarian) | growth (IGROV1 ovarian) | growth (OVCAR-3 ovarian) | growth (HS 578T breast) | growth (NCI/ADR-RES ovarian) | growth (CAKI-1 renal) [%]
1 | CCc1c(C)c2ccc(OCC(=O)N=Nc3c(O)[nH]c4ccccc34)c(C)c2oc1=O | 32.9 | 88.9 | -43% (active) | 64.8% | 61.3% | 82.2% | 56.9 | 10.3% | 8.66% (active) | 8.17% (active) | -3.81% (active) | -11.3% (active) | 24 | -21.7% (active) | 80.9% | 7.99% (active) | -58.2% (active) | -5.77% (active) | 47.7% | 
2 | CC[C@H](Nc1ncnc2nc[nH]c12)c1nc2cccc(NCc3ccc(C(=O)NO)nc3)c2c(=O)n1-c1ccccc1 | 55.6 | 77.1 | 38.9% | 87.1% | 58.9% | 97% | 54.2 | 19.6% | 15% | 11.6% | 6.61% (active) | 36.9% | 84.9 | 70.4% | 80.8% | 30.9% | 41.5% | 13.8% | 106% | 
3 | COc1ccc(C(=O)c2no[n+]([O-])c2C(=O)c2ccc(OC)cc2)cc1 | 93 | 64.8 | 72.5% | -100% (active) | 5.22% (active) | -47% (active) | 116 | -68.7% (active) | -80.1% (active) |  | -68.1% (active) |  | 89.8 | -68.5% (active) | 113% |  | -100% (active) | 108% | 96.2% | 
4 | Cc1c(Cc2ccccc2)c(=O)oc2c(C)c(OCC(=O)n3nc(C#N)cc3N)ccc12 | 98.9 | 97.7 | 102% | 75.6% | 123% | 93.6% | 126 | 99.6% | 98.5% | 90.3% | 100% | 102% | 104 | 93% | 93.8% | 103% | 104% | 99.2% | 102% | 
5 | COc1ccc(-c2nc(SCC(C)C)nc(Nc3ccc(C)cc3)c2C#N)cc1 | 107 | 72.8 | 41.3% | 59.7% | 43.3% | 13.6% |  | 52.9% | 81.6% | 44.3% | 73.2% | 72.3% | 86.4 | -50.4% (active) | 73.7% | 59.5% | 33.8% | 42.6% | 72.7% | 
6 | Cc1c(Cc2ccccc2)c(=O)oc2c(C)c(OCc3n[nH]c(=S)o3)ccc12 | 101 | 79 | 67.8% | 94.8% | 116% | 89.2% | 67.3 | 22.8% | 19.8% | 5.04% (active) | 56.6% | 30.6% | 89.9 | 43.8% | 86.9% | 67.3% | 74.5% | 62.3% | 99.6% | 
7 | O=C(Oc1ccccc1)c1ccccc1Cl | 123 | 99.6 | 107% | 96.7% | 111% | 102% |  | -11.9% (active) | 110% |  | 62.9% | 104% | 90.7 | 108% | 101% | 109% | 97.3% |  | 104% | 
8 | CC(=O)Nc1nc(C)c(C(=O)NNC(=O)Nc2ccccc2)s1 | 29.9 | 153 | 92.3% | 77.7% |  | 93.3% | 90.7 | 79.8% | 115% | 95.9% | 91.7% | 113% | 108 | 109% | 105% | 141% | 100% | 102% | 98.6% | 140
9 | Cc1ccc(CC(=O)O)c(C)c1 | 95.5 | 109 | 99.4% | 91.4% | 88.3% | 110% |  | 101% | 105% | 94.1% | 104% | 100% | 98.8 | 105% | 108% | 112% | 103% | 101% | 101% | 
10 | Cc1nc2ccccc2c(=O)n1-c1cccc(OCc2cn(-c3cccc(O)c3)nn2)c1 | 90.6 | 103 | 97.4% | 68.2% | 100% | 93.8% |  | 88.3% | 80.8% | 86.3% | 71.5% | 88.6% | 111 | 89.6% | 103% | 99.2% | 91.5% | 87.4% | 98% | 
11 | NC(N)=N/N=C/c1cccc(Br)c1 | 103 | 103 | 101% | 79.5% | 100% | 108% |  | 101% | 91.2% |  | 95.3% | 110% | 104 | 91.6% | 91.4% | 86.4% | 99.8% |  | 103% | 
12 | CCN(CCO)CCNc1ccc(C)c2sc3cc(OC)ccc3c(=O)c12 | 99.1 | 86.4 | 55.9% | 49.4% | 79.3% | 36.8% |  | 47.9% | 21.7% | -3.46% (active) | 65.3% | 62.7% | 82.7 | 84.7% | 88.7% | 66.5% | 90.6% | 84.2% | 64.1% | 
13 | Nc1ccc(S(=O)(=O)c2ccc(NO)cc2)cc1 | 93.2 | 90.5 | 121% | 84.2% |  | 114% | 114 | 91.8% | 95.9% | 129% | 106% | 95.6% | 80.4 | 88.6% | 94.2% | 1.89% (active) | 131% | 97% | 90.3% | 102
14 | CCOc1ccc2nc3ccc(Cl)cc3nc2c1 | 97.5 | 75 | 100% | 74.9% |  | 94.6% | 83.3 | -0.816% (active) | 50.8% | -19.9% (active) | 71.5% | 103% | 216 | 82.1% | 104% | -8.97% (active) | 110% | 106% | 96.4% | 124
15 | CCCCCCCCCCCCc1ccc([N+](CC)(CC)CC)cc1 | 42.7 | 41 | 33.5% | 78.7% |  | 85% | 60 | 33% | 51.9% | 32.4% | 6.37% (active) | 31.7% | 92.3 | 21.6% | 73.2% | 48.1% | 23.2% | 65.4% | 103% | 88.7
16 | COc1cc(Cn2ccc3c2-c2oncc2CC3)cc(OC)c1 | 28.8 | 53.9 | 38% | 28.8% |  | 47.2% | 32.4 | 30.1% | 38.4% | 24.1% | 35.2% | 49% | 57 | 61.7% | 24.6% | 26.2% | 4.85% (active) | 32.4% | -13.9% (active) | 23.3
17 | COc1ccc(Cn2cc3c(c2-c2ccccc2)CCc2cnoc2-3)cc1OC | 48 | 46.5 | 49.5% | 35.3% |  | 57.7% | 18.5 | 17.1% | 35.9% | 18.4% | 22.6% | 38.9% | 75.6 | 41.5% | 8.39% (active) | 37.7% | 13.8% | 5.72% (active) | 6.32% (active) | 18.9
